For eight compounds, growth results are on record in PubChem BioAssay (NCI).

What all share (assay): NCI-60 one-dose screen, 48 h (100 = growth as untreated, 0 = no growth, -100 = all killed)
Details in all cases: 10 µM unless noted

Assay [1] has as its system NCI-H23 lung.
For assay [2], the system named is NCI-H226 lung.
Assay [3] deals with NCI-H322M lung.
Assay [4] has as its system HOP-62 NSCLC.
Assay [5] deals with NCI-H460 lung.
Assay [6] concerns HOP-92 NSCLC.
In assay [7] the test system is NCI-H522 lung.
In assay [8] the test system is A549/ATCC NSCLC.
In assay [9] the test system is 786-0 renal.
Assay [10] has as its system COLO 205 colon.
Assay [11] relates to DU-145 prostate.
The subject of assay [12] is K-562 leukemia.
Assay [13] has as its system MALME-3M melanoma.
The subject of assay [14] is MDA-MB-231 breast.
Assay [15] relates to RXF 393 renal.
Assay [16] has as its system SF-268 CNS.
Assay [17] concerns SF-295 CNS.
Assay [18] concerns SF-539 CNS.
Assay [19] deals with UACC-257 melanoma.
Assay [20] concerns M14 melanoma.

Structures are written as SMILES. This is part of a sample that, as a whole, favours compounds with a hit. Of some 83,000 tested, about 20% had one in any assay.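 Growth was measured after 48 h exposure to one concentration of compound in 96-well plates. Values under 10 count as active.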 Values without a mark were called inactive. Calls of active or inactive are those of the source.

With `COc1cccc(NC(=O)c2sc3nc(C)c(C(=O)c4ccccc4)cc3c2N)c1`, the growth was 101% in [1]; 93.9% in [2]; 84.3% in assay [3]; 89.7% in assay [4]; 61.2% in assay [5]; 86.9% in [6]. In addition, the growth in assay [7] was 92.5%; in assay [8] it was 35.1%; in [9], 89%; in [10], 107%; in assay [11], 99.9%; in [12], 64.4%. Further, the growth in assay [13] was 81.5%; in assay [14], 91.6%; in [15], 85.8%; in assay [16], 87.6%; in [17], 67.3%; in [18] it was 86.5%. Moreover, the results for the growth in assay [19] and in assay [20] were 81.5% and 80.6%, respectively.
For `C/C=C(/C)C(=O)O[C@@H]1CC(C)(C)CC2C34OC(=O)[C@@]21CC[C@@]3(C)[C@]1(C)CCC2C(C)(C)C(=O)CC[C@]2(C)C1C[C@@H]4O` (stereo not given in full), the growth was 73.5% in assay [1]; 58.6% in [2]; 70.2% in [3]; 74.3% in assay [4]; 42.4% in [5]; 2.1% (active) in [6]. The growth is 72.1% in [7]; 63.1% in [8]; 74.7% in [9]; 56.1% in assay [10]; 77.9% in [11]; 28.8% in assay [12]. Further, the growth in [13] was 85%; in assay [14] it was 58.4%; in assay [15], 76%; in [16] it was 73.4%; in assay [17] it was 78.4%; in assay [18] it was 52.1%. Moreover, the growth in assay [19] was 64.6%; in assay [20] it was 52.4%.
On to `COc1ccc(/C(C)=C(\c2ccc(Cl)cc2)c2ccc(OCCCN(C)C)cc2)cc1`, for which the growth in [1] was 82.3%; in [2], 103%; in [3], 82.2%; in [4], 101%; in assay [5] it was 40.2%; in [6], 62.5%. Moreover, the growth in assay [7] is 76.7%; in [8], 47.2%; in assay [9] it was 75.3%; in assay [10] it was 15%; in assay [11], 90.4%; in [12] it was 1.91% (active). For the same compound, the growth is 64.5% in [13]; 78.9% in assay [14]; 70.1% in assay [15]; 77.4% in assay [16]; 85.7% in [17]; 82.5% in assay [18]. For the same compound, the growth in assay [19] was 89.1%; in assay [20] it was 36.8%.
As for `Oc1ccc(Cc2ccc(O)c3ncccc23)c2cccnc12`, the growth in [1] was 9.78% (active); in assay [2], 12.1%; in [3], 9.39% (active); in assay [4] it was -2.91% (active); in assay [5], 7.23% (active); in assay [6], -25.9% (active). Further, the growth in [7] was -10.8% (active); in assay [8], 7.38% (active); in [9] it was 19%; in assay [10] it was 71%; in [11], 23.5%; in assay [12] it was 9.66% (active). The growth is -14.1% (active) in assay [13]; 5.46% (active) in assay [14]; 9.57% (active) in [15]; 27.5% in assay [16]; -20.5% (active) in [17]; 14.1% in assay [18]. For the same compound, the growth in assay [19] is -8.29% (active); in [20], 17%.
Consider `CCOC(=O)C1=CCC(n2cc(F)c(=O)[nH]c2=O)O1` (stereo not given), for which the growth in assay [1] was 101%; in assay [2], 103%; in [3], 127%; in assay [4] it was 122%; in assay [5] it was 97.8%; in assay [6], 107%. Besides, the growth is 112% in assay [7]; 102% in assay [8]; 107% in [9]; 109% in assay [10]; 97.6% in [11]; 108% in [12]. Besides, the growth was 112% in [13]; 115% in assay [14]; 171% in [15]; 101% in assay [16]; 114% in [17]; 100% in [18]. Further, the growth in assay [19] is 99.7%; in assay [20], 97.8%.
For the compound `CCC(C)C(N)C(=O)NC(CC(C)C)C(=O)N1CCCC1C(=O)NC(Cc1c[nH]c2ccccc12)C(=O)NC(CCCCN)C(=O)NC(Cc1c[nH]c2ccccc12)C(=O)N1CCCC1C(=O)NC(Cc1c[nH]c2ccccc12)C(=O)NC(Cc1c[nH]c2ccccc12)C(=O)N1CCCC1C(=O)NC(Cc1c[nH]c2ccccc12)C(=O)NC(CCCNC(=N)N)C(=O)NC(CCCNC(=N)N)C(N)=O` (stereo not given), the growth in [1] is 104%; in assay [2] it was 112%; in assay [3], 100%; in assay [4], 103%; in assay [5] it was 107%; in [6], 86.2%. Moreover, the growth is 97.7% in assay [7]; 106% in assay [8]; 102% in assay [9]; 97.2% in assay [10]; 98.4% in [11]; 104% in assay [12]. Besides, the growth is 122% in assay [13]; 116% in [14]; 110% in [15]; 116% in assay [16]; 144% in assay [17]; 110% in [18]. Also, the growth is 97.8% in assay [19] and 108% in [20].
With `O=C1C=CC2(O)OC(c3ccccc3)CC(=O)C2=C1O` (stereo not given), the growth in assay [1] was 79.2%; in [2], 99.7%; in assay [3] it was 90%; in assay [4], 86.5%; in assay [5], 93.6%; in assay [6], 93.8%. Moreover, the growth in assay [7] is -17% (active); in assay [8], 85.6%; in assay [9], 93.6%; in [10] it was 118%; in [11] it was 15.7%; in assay [12], 72.6%. In addition, the growth in assay [13] is 95.7%; in assay [14], 73.2%; in [15], 94%; in assay [16], 40.4%; in assay [17], 107%; in assay [18], 86.1%. Further, the growth in assay [19] is 87.9%; in assay [20], 90.3%.
As for `Cn1ncc(CC(=O)O)c1-n1nnc2cc(Cl)ccc2c1=O`, the growth in [1] was 102%; in [2], 95.2%; in [3] it was 80.3%; in assay [4] it was 105%; in [5], 108%; in [6], 105%. The growth in [7] is 97.3%; in assay [8] it was 97.3%; in assay [9] it was 96.6%; in assay [10], 118%; in assay [11], 109%; in assay [12], 98.4%. Further, the growth in assay [13] was 93.9%; in [14], 94.5%; in assay [15], 114%; in [16], 103%; in [17], 91.7%; in [18], 96.7%. For the same compound, the growth in [19] and in assay [20] was 100% each time.
